Compound activity deposited in PubChem by National Center for Advancing Translational Sciences (NCATS).
ATXN viability: reduces viability in counter-screen for ATXN expression inhibitors; S2 cells (HEK-293 line with an ATXN2-luciferase reporter) viability, CellTiter-Fluor protease fluorescence, 24 h; Potency, µM (series often up to 56.7 µM), hits mostly cytotoxic; 400,000 compounds, 0.49% hits; further: nearly all actives have a fitted effect of over 40% in size
Nrf2 inh: Nrf2 pathway inhibition | A549 ARE-Fluc reporter, luciferase luminescence, 18-24 h | Potency, µM (top dose mostly 46 µM), most hits filed as inhibitors | 360,000 compounds, 2.1% hits; further: nearly all actives have a fitted effect of over 60% in size
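Nrf2 activity is the BugLite luminescence, read 15 min after reagent at room temperature, following CellTiter-Fluor cytotoxicity readout (30 min, 37C). Compound titrations were applied for 18-24 h to 5000 A549 ARE_Fluc cells/well in 5% FBS OPTI-MEM.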
A549 tox: counter-screen for Nrf2 inhibitors: cytotoxicity in A549 cells; A549 ARE-Fluc cells, CellTiter-Fluor viability, 18-24 h; Potency, µM (doses to about 46 µM), usual class: inhibitors; 390,000 compounds, 0.16% hits; AID 504648
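A549 ARE-Fluc cells in 5% FBS OPTI-MEM, 5000 cells/well, rested 2 h then exposed to compounds in concentration-response for 18-24 h at 37 °C. Viability by CellTiter-Fluor fluorescence (Ex 405/Em 525) after 30 min; luciferase luminescence (BugLite, 15 min, RT) read afterwards.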
Nrf2 ARE act: activators of Nrf2 (ARE) signaling; Potency, µM (titrated, usually from 46.1 µM), hits mostly activators; AREc32 ARE-luciferase reporter (MCF7-derived line), luminescence, 24 h; 410,000 compounds, 0.31% hits; further: nearly all actives have a fitted effect of over 65% in size
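Steps: seed AREc32_Fluc cells (1000/well, 5% FBS OPTI-MEM); incubate overnight at 37 deg C; add 23 nL compound; incubate 24 hr; add Steady-Glo; hold 30 min RT; read luminescence.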
ATXN2 expr inh: ATXN2 expression inhibition; HEK-293 ATXN2-luciferase reporter, luminescence, 24 h; Potency, µM (highest dose often 57 µM), hits mostly inhibitors; 360,000 compounds, 0.72% hits; AID 1745845; further: nearly all actives have a fitted effect of over 55% in size
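ATXN2-luciferase reporter cells (luciferase flanked by upstream and downstream ATXN2 gene portions) were treated 24 h at 37 °C with compounds at up to 57 uM. SteadyGlo luminescence gave expression; GF-AFC fluorescence gave viability.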
Hits are given with their value; – = inactive; ? = inconclusive; · = no result shown; [ ] = dose if it differs, or a comment. In the library only some 2.9% were active in any assay of this set; here they are far more common. The call rests on the fitted dose curve; in most records, active means well fitted curve in the direction sought with a large enough effect; inconclusive means small, poorly fitted or top-dose-only effect, or another doubt; inactive means no such curve, though single readings can be large; an effect the other way counts as inactive or inconclusive.

SMILES	ATXN viability	Nrf2 inh	A549 tox	Nrf2 ARE act	ATXN2 expr inh
CCc1ccc(NC(=O)N(Cc2c[nH]c3ccccc23)C2CCCCC2)cc1	–	?	–	–	–
CCCCCCCCC(=O)N/N=C/c1cccc(Br)c1	–	20.6µM	–	–	–
COc1ccc2c(c1)CCc1c(C(=O)Nc3c(C)nn(Cc4ccccc4Cl)c3C)noc1-2	–	–	–	–	?
COc1ccc(CN2C[C@H](Sc3nc4ccccc4[nH]3)C[C@H]2C(=O)N(C)C)c2ccccc12	–	·	·	·	·
COC(=O)c1[nH]c2ccc(C)cc2c1NC(=O)CN1CCC(C)CC1	–	?	–	–	–
CSCCC(NS(=O)(=O)c1ccc(Cl)cc1)C(=O)OCC(=O)c1c(C)[nH]c2ccccc12 (configuration not stated)	–	18µM	?	–	–
COc1cccc2c(NCc3ccccc3)nc(-n3c(N)nc4ccccc43)nc12	·	·	·	·	27µM
Nc1ccc(S(=O)(=O)N2CCN(S(=O)(=O)c3ccc4c(c3)OCCO4)CC2)cc1	·	–	–	·	·
O=C(CCl)NCCCCCCCCCNC(=O)CCl	10µM	–	?	11µM	–
CN1CCN(C(=S)c2ccc(OCC(=O)Nc3cccc(C(F)(F)F)c3)cc2)CC1	–	14.6µM	–	–	–
Oc1cc(Nc2ccccc2)cc2cccnc12	?	–	–	–	32µM
OC[C@H]1O[C@@H](OCCc2ccc(O)cc2)[C@H](O)[C@@H](O)[C@H]1O	–	·	·	·	–
COc1cc(O)ccc1CN1CCc2nnc(C(C)NC(=O)c3cc(F)ccc3F)n2CC1 (configuration not stated)	–	·	·	·	·
CN(C)CCNC(=O)c1ccc(-n2c(-c3ccccc3)cc3c2CCCCC3)cc1	·	?	–	?	·
Cn1c(Oc2ccc(Cl)cc2)nc2c1c(=O)n(Cc1ccc(F)cc1)c(=O)n2C	–	–	–	–	–
CCOC(=O)c1cc(-c2ccccc2)sc1NC(=O)COC(=O)c1ccc(Cl)c(S(N)(=O)=O)c1	?	23.1µM	?	–	?
C=CCN(c1ccc(F)cc1)S(=O)(=O)c1cc(C(=O)NC2CCC(O)CC2)ccc1Cl (configuration not stated)	–	16.4µM	–	–	–
CC(C)(CNC(=O)c1cnn(-c2ncc3c(n2)-c2ccccc2CC3)c1C1CC1)N1CCOCC1	–	·	·	·	·
c1ccc(-c2nnc3ccc(N4CCCC4)nn23)cc1	–	?	–	–	–
CC1=NN(c2ccc(C)c(C)c2)C(=O)/C1=C\C=C\c1ccc([N+](=O)[O-])o1	3.2µM	?	?	–	?
Cn1nc(-c2ccccn2)nc2c(=O)n(C)c(=O)nc1-2	·	3.7µM	3.3µM	–	?
COc1ccc(CNc2nc(-c3ccco3)nn2S(=O)(=O)c2ccc(Cl)cc2)cc1OC	?	–	–	–	–
O=S(=O)(c1ccccc1)N1CCN(Cc2ccccc2C(F)(F)F)CC1	–	–	–	–	–
CCOc1ccc(CCNC(=O)CN2C(=O)COc3ccc(S(=O)(=O)N(CC)CC)cc32)cc1	?	23µM	–	–	–
CCCCOc1ccccc1NC(=O)Cn1c(-c2cncs2)nc2ccccc21	–	–	–	–	–
SMILES	ATXN viability	Nrf2 inh	A549 tox	Nrf2 ARE act	ATXN2 expr inh
O=S(=O)(c1ccc2c(c1)OCCO2)N1CCN(S(=O)(=O)c2ccc(Cl)cc2F)CC1	·	–	–	·	·
Cc1cccc(NS(=O)(=O)c2ccc(NC(=O)CN(c3cc([N+](=O)[O-])ccc3C)S(C)(=O)=O)cc2)c1	?	18µM	?	–	?
C=CCOC(=O)C1=C(C)NC(SCC(=O)Nc2ccc(C)c(Cl)c2)=C(C#N)C1c1ccco1 (configuration not stated)	?	6.51µM	–	–	?
CN(C)c1ccc(Nc2nc(N)c3ccccc3n2)cc1	–	?	–	–	5µM
COc1ccc(-c2c(C)[nH]n3c(=O)c(Cc4ccccc4)c(C)nc23)cc1	–	?	–	–	–
COc1ccc(C(CNC(=O)COc2ccc(Cl)c(C)c2)N2CCOCC2)cc1 (configuration not stated)	·	–	–	–	·
COc1ccc2c(Sc3ccc(Cl)cc3)c(C(=O)NCCCN3CCCCC3)[nH]c2c1	·	?	–	–	25.1µM
